High-throughput results from PubChem BioAssay.
Sampled rows, rich in hits. Any-hit rate of the full collection: about 11%.
VDR inhibitor – vitamin D3 receptor (human) inhibition; Potency, µM, inactives show max response, negative = inhibition, usual class: inhibitors; VDR-SRC2-3 peptide fluorescence polarization, 2 h; actives 0.93% (n = 400,000); also: % is scaled to controls: 0 for no effect and ±100 for the full control effect
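Measured by FP: displacement of SRC2-3 coactivator peptide from VDR by library compounds, following a two-hour ambient incubation.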
G9a inh – inhibitors of human histone lysine methyltransferase G9a | G9a H3K9 monomethylation, AlphaScreen, 2 h | Potency, µM (doses to about 102 µM), for the others: at the highest dose activity, negative = inhibition, actives largely listed as inhibitors | actives 8.8% (n = 350,000); also: % is scaled to controls: 0 for no effect and ±100 for the full control effect; nearly all actives have a fitted effect of over 75% in size
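Compounds were preincubated with 20 nM G9a for 15 min, after which biotinylated H3K9 peptide (500 nM) and SAM (20 uM) started a 2 h room-temperature reaction. Monomethylated product was quantified by antibody-based AlphaScreen chemiluminescence.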
JMJD2A Tudor – inhibitors of human JMJD2A Tudor domain; O75164; AlphaScreen JMJD2A-Tudor / H3K4me3 peptide binding; Potency, µM (series often up to 114 µM), inactives show top-dose activity change, negative = inhibition, usual class: inhibitors; actives 4.4% (n = 390,000); AID 504339; also: % is scaled to controls: 0 for no effect and ±100 for the full control effect; nearly all actives have a fitted effect of over 50% in size
BAZ2B block – BAZ2B (human) inhibition; Q9UIF8; Potency, µM (doses to about 114 µM), for inactives: top-dose activity change, negative = inhibition, hits mostly inhibitors; AlphaScreen BAZ2B-H3K14Ac peptide displacement; actives 4.4% (n = 360,000); also: % is scaled to controls: 0 for no effect and ±100 for the full control effect; nearly all actives have a fitted effect of over 60% in size
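Inhibition is scored as reduced AlphaScreen emission. The BAZ2B/b-H3(5-23)K14Ac complex (50 nM each) in PBS pH 7.4, 0.01% Tween-20 meets compound (up to 110 uM) for 30 min at RT before bead addition.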
HP1b binding inh – inhibitors of HP1-beta chromodomain binding to methylated histone tails; P83916; AlphaScreen HP1-beta / biotin-H3K9me3 peptide binding; Potency, µM (doses to about 114 µM), for the others: top-dose activity change, negative = inhibition, hits mostly inhibitors; actives 0.56% (n = 390,000); AID 540317; also: nearly all actives have a fitted effect of over 70% in size
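Compound inhibition of the preformed complex between 50 nM HP1-beta and 50 nM biotinylated H3K9me3 peptide was read by AlphaScreen. Buffer was PBS pH 7.4 with 0.01% Tween-20. Incubations ran 30 min at room temperature, with 10 ug/mL donor/acceptor beads.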
PLK1 PBD block – PLK1 (human) polo-box domain binding inhibition. actives 2.8% (n = 360,000). P53350. Potency, µM, inactives show max response, negative = inhibition, hits mostly inhibitors. AID 720504. Plk1 PBD binding of FITC phosphopeptide, fluorescence polarization; also: series mostly up to about 57 µM; % is scaled to controls: 0 for no effect and ±100 for the full control effect; nearly all actives have a fitted effect of over 65% in size
Target sequence (P53350 whole entry, looked up, the tested form may be a part): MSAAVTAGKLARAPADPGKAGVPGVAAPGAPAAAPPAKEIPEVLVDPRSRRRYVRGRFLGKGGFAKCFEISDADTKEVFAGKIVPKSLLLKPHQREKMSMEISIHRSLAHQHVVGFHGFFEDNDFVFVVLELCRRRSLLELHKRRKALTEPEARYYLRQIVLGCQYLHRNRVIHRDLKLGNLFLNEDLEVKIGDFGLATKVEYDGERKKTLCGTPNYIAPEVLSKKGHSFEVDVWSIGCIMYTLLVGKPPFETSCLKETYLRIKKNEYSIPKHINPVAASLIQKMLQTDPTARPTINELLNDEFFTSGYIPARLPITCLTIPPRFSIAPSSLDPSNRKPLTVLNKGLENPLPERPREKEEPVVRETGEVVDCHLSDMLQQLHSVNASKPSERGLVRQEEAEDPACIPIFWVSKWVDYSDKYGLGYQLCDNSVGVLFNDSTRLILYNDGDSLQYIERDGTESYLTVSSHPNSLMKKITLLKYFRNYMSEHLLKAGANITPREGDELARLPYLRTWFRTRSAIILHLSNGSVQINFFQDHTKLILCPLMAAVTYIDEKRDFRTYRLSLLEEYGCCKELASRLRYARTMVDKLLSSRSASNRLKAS
* marks the source's active call; other numbers are inactive results; ? = inconclusive; nt = no result given; [ ] = another dose, or the depositor's remark. Calls follow the shape of the dose curve; as a rule, active = well fitted curve in the direction sought with a large enough effect; inconclusive = small, poorly fitted or top-dose-only effect, or another doubt; inactive = no such curve, though single readings can be large; an effect the other way counts as inactive or inconclusive. Potency is read from the fitted curve at half-maximal effect.

SMILES	VDR inhibitor	G9a inh	JMJD2A Tudor	BAZ2B block	HP1b binding inh	PLK1 PBD block
CN(C)c1ncc2nc(-c3ccc(F)cc3)c(=O)n(C)c2n1	-1%	-6%[0.501 µM]	nt	nt	nt	nt
CCOC(=O)c1ccc(Nc2ccc(-c3ccc(OC)c(OC)c3)nn2)cc1	14%	?	63µM*	nt	2%	-6%
Cn1c(-c2ccncc2)nc2ccccc21	-7%	1%[0.501 µM]	-14%	10%	19%	-8%
N=C1C(c2ccccc2)=C(O)CN1CCO	-11%	1%	-20%	8%	0%	24µM*
CCOc1cc(/C=C2\CCCc3c2nc2ccccc2c3C(=O)O)ccc1OC	-22%	?	89µM*	79µM*	-5%	3µM*
COc1ccc(-c2nnc(SCC(=O)NCCc3ccc(OC)c(OC)c3)nc2-c2ccc(OC)cc2)cc1	-12%	8.9µM*	?	?	6%	nt
COc1cc(NC(=O)c2nnn(Cc3ccc(F)cc3)c2N)cc(OC)c1	-23%	-3%[59 µM]	-9%	?	10%	nt
COCCNC(=O)c1cn(C(C)c2ccccc2F)nn1 (stereo not given)	-24%	-2%[12.7 µM]	-11%	-2%	22%	1%
CCOC(=O)N1CCN(C/C(Cl)=C/c2ccccc2)CC1	-10%	nt	1.8µM*	?	50µM*	7%
Cc1cccc(NC(=O)/C(C#N)=C/c2ccc(C)o2)c1	-1%	-2%[59 µM]	-14%	-10%	26%	nt
Cc1ccc(F)cc1NC(=O)C1C2CCC(O2)C1C(=O)O (stereo not given)	-13%	79µM*	-24%	25%	19%	4%
CN=c1scc(C)n1/N=C/c1ccc2c(c1)OCO2	12%	?	?	40µM*	-37%	-7%
CN(C)c1ccc(/C=C/c2cc[n+]([O-])cc2)cc1	nt	50µM*	nt	-32%	nt	nt
COc1ccc(-c2ccc(C3C4C=CCC(C)C4C(=O)N3Cc3ccccc3)c(F)c2)cc1OC (stereo not given)	7%	nt	-32%	nt	-20%	nt
O=C(O)c1cc(NC(=S)NC(=O)C(c2ccccc2)c2ccccc2)ccc1Cl	-1%	?	-13%	-20%	2%	67µM*
CC(=O)c1ccc(NC(=O)CCn2c(=S)oc3ccccc32)cc1	-5%	6%	-11%	10%	39%	-12%
CCOc1ccccc1CN(Cc1ccco1)S(=O)(=O)c1ccc(-n2cnnn2)c(OC)c1	5%	8.9µM*	-33%	-2%	-1%	0%
Oc1c(CN2CCOCC2)cc(COCc2ccccc2)c2cccnc12	?	?	25µM*	11µM*	6%	3%
COc1cc(O)c(C(CCN2CCCCC2)c2ccc(N(C)C)cc2)c(OC)c1 (stereo not given)	-5%	?	40µM*	?	?	1%
Cc1ccc(-n2nc(C)c3nc(CCC(=O)Nc4cccc(F)c4)c(=O)n(C)c32)cc1	21%	-8%[12.7 µM]	-13%	-16%	28%	nt
C[N+]1(C2CCC3CCCC2C3O)CCCCC1 (stereo not given)	25%	?	20µM*	-12%	7%	-11%
O=S(=O)(c1ccccc1)c1nc(-c2cccc(Cl)c2)oc1NCc1ccccc1	-16%	-30%[59 µM]	-20%	?	8%	nt
Cc1ccc(OCCN2CCNCC2)c([N+](=O)[O-])c1	-9%	8.9µM*	40µM*	56µM*	-7%	?
Cc1cccc2sc(N(CCN(C)C)C(=O)C3CCN(S(=O)(=O)c4cccs4)CC3)nc12	-13%	32µM*	56µM*	50µM*	?	-7%
Cc1cc(N(CCO)CCO)ccc1N=Nc1cc(F)ccc1F	-17%	14µM*	22µM*	22µM*	?	-9%
SMILES	VDR inhibitor	G9a inh	JMJD2A Tudor	BAZ2B block	HP1b binding inh	PLK1 PBD block
O=C(CSc1nnc(-c2ccc(C(F)(F)F)cn2)o1)Nc1cccc(Cl)c1	16%	29%	-10%	50µM*	21%	-7%
CC1CCC(NC(=O)CN2C(=O)COc3ccc(S(=O)(=O)N4CCCC4)cc32)CC1 (stereo not given)	nt	-1%[59 µM]	nt	-5%	nt	nt
CCOc1ccc(CC(=NCCc2ccccc2)C2=C(O)CC(C)(C)CC2=O)cc1OCC	-21%	71µM*	-13%	-4%	34%	-9%
CC(C)CCNC(=O)CN1C(=O)c2cccnc2Sc2ccccc21	11%	11%[59 µM]	-13%	-3%	27%	nt
CCOc1ccc(C(=O)/C=C/Nc2ccc(S(=O)(=O)Nc3onc(C)c3C)cc2)cc1	0%	1.6µM*	-23%[57.1 µM]	?	-11%	-27%
CN(C(=O)c1cc(Cl)c2c(c1)OCCO2)c1c(N)n(Cc2ccccc2)c(=O)[nH]c1=O	11%	-50%	-3%	5%	61%	-1%
Oc1cccc(NC(=S)Nc2ccc(SC(F)F)cc2)c1	-12%	-4%[59 µM]	-20%	1%	7%	-8%
CC(=O)c1ccc(NC(=S)NCC(c2ccco2)N2CCCC2)cc1 (stereo not given)	-18%	50µM*	-22%	-23%	25%	-10%
O=C(NCCN1CCOCC1)c1ccc2c(c1)N(Cc1ccccc1)CCS2	?	50µM*	?	-32%	-21%	27µM*
Cc1c(C(=O)Nc2ccc(S(=O)(=O)N3CCOCC3)cc2)cccc1[N+](=O)[O-]	0%	-3%[0.501 µM]	-19%	-25%	30%	-10%
Cc1cc(NC(=O)CSc2nc3ccsc3c(=O)n2Cc2ccccn2)n[nH]1	19%	102%[59 µM]	-36%	79µM*	18%	-7%
O=[N+]([O-])c1ccc(C(c2sc3nc(-c4ccco4)nn3c2O)N2CCN(c3cccc(Cl)c3)CC2)cc1 (stereo not given)	7%	13µM*	?	?	-16%	nt
Cc1ccc2oc(C(=O)Nc3c(C(=O)c4ccc(C)c(F)c4)oc4ccccc34)cc(=O)c2c1	0%	-26%[59 µM]	-10%	-3%	19%	nt
O=C(Nc1ccc(Oc2ccccc2)cc1)c1cnc2n(c1=O)CCS2	0%	56µM*	-12%	-16%	28%	-2%
C=Cc1ccc(N=Cc2c(O)ccc3ccccc23)cc1	-1%	1.6µM*	?	6%	59%	-11%
Cc1ccc(OCCN2CCCC2)cc1	?	22µM*	18µM*	-39%	?	-3%
CC(C)CCN(C(=O)c1ccc(Br)cc1)c1c(N)n(Cc2ccccc2)c(=O)[nH]c1=O	21%	11%[12.7 µM]	-16%	-3%	25%	0%
Cc1ccsc1/C=N/n1c(COc2ccccc2)n[nH]c1=S	-15%	0.89µM*	?	10%	-15%	?
Cc1ccc(CCNC(=O)Cn2ncc3c([nH]c4ccc(C)cc43)c2=O)cc1	19%	-17%[59 µM]	-5%	14%[57.1 µM]	22%	nt
CCN(CC)CCN(C(=O)c1c(F)cccc1F)c1nc2cc(C)cc(C)c2s1	-8%	56µM*	?	nt	26%	1%
